Shown are actives, neighbours in structure and some others; about 12% of the full set was active somewhere.
Sfp PPTase inh: qHTS Assay for Inhibitors of Bacillus subtilis Sfp phosphopantetheinyl transferase (PPTase) | AID 1490, 2009 | 310,000 compounds, 3.5% hits | Potency, µM, for the others: largest response in the series, negative = inhibition, most hits filed as inhibitors | 4'-phosphopantetheinyl transferase ffp (Bacillus subtilis), Q9F4F7 | Biochemical Sfp PPTase activity, qHTS;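 note: the enzyme is Sfp with the accession as filed and its product quenches rhodamine fluorescence; 0% = enzyme reaction without inhibitor and -100% = no enzyme wells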
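Step 1, compound plus 15 nM Sfp-PPTase, 15 min, room temperature. Step 2, add rhodamine-CoA (5 uM) and BHQ-2-YbbR (12.5 uM). Step 3, read 525/598 nm fluorescence at 0 and 30 min.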
L3MBTL1 block: qHTS Assay for the Inhibitors of L3MBTL1 | Lethal(3)malignant brain tumor-like protein 1 (Homo sapiens), Q9Y468 | AlphaScreen L3MBTL1–H3K9me1 peptide binding | Potency, µM (highest dose often 57.1 µM), inactives show top-dose activity, negative = inhibition, most hits filed as inhibitors | 230,000 compounds, 0.66% hits; note: % is set by controls: 0 for no effect and ±100 for the full control effect; nearly all actives have a fitted effect of over 60% in size
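AlphaScreen assay: L3MBTL1 (50 nM final) was preincubated 30 min at room temperature with biotinylated H3(1-15)K9me1 peptide (75 nM final), then 30 min with library compounds; streptavidin donor and nickel chelate acceptor beads (10 ug/mL final) added, 30 min dark.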
HP1b binding inh: HTS for Inhibitors of HP1-beta Chromodomain Interactions with Methylated Histone Tails | AlphaScreen HP1-beta / biotin-H3K9me3 peptide binding | 390,000 compounds, 0.56% hits | AID 540317, 2011 | Potency, µM (highest dose often 114 µM), for inactives: at the highest dose activity change, negative = inhibition, most hits filed as inhibitors; note: nearly all actives have a fitted effect of over 70% in size
Target sequence (P83916 whole entry, looked up): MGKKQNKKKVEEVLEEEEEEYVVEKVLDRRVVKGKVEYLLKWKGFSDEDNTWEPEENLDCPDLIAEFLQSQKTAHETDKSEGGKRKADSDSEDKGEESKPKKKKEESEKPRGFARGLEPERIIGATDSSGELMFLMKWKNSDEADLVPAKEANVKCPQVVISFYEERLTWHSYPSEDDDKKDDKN
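Compound inhibition of the preformed complex between 50 nM HP1-beta and 50 nM biotinylated H3K9me3 peptide was read by AlphaScreen. Buffer was PBS pH 7.4 with 0.01% Tween-20. Incubations ran 30 min at room temperature, with 10 ug/mL donor/acceptor beads.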
BAZ2B block: qHTS Assay for Inhibitors of BAZ2B; Potency, µM (top dose mostly 114 µM), inactives show top-dose activity change, negative = inhibition, usual class: inhibitors; 360,000 compounds, 4.4% hits; AlphaScreen BAZ2B-H3K14Ac peptide displacement; note: % is set by controls: 0 for no effect and ±100 for the full control effect; nearly all actives have a fitted effect of over 60% in size
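Complex of BAZ2B and biotin-H3K14Ac (50 nM apiece) forms over 30 min at RT, then faces library compounds up to 110 uM for another 30 min; AlphaScreen beads added, 20 min dark incubation, luminescence read.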
G9a inh: qHTS Assay for Inhibitors of Histone Lysine Methyltransferase G9a | G9a H3K9 monomethylation, AlphaScreen, 2 h | Potency, µM (highest dose often 102 µM), for the others: at the highest dose activity, negative = inhibition, actives largely listed as inhibitors | 350,000 compounds, 8.8% hits; note: % is set by controls: 0 for no effect and ±100 for the full control effect; nearly all actives have a fitted effect of over 75% in size
Target sequence (Q96KQ7 913-1193 limits assumed): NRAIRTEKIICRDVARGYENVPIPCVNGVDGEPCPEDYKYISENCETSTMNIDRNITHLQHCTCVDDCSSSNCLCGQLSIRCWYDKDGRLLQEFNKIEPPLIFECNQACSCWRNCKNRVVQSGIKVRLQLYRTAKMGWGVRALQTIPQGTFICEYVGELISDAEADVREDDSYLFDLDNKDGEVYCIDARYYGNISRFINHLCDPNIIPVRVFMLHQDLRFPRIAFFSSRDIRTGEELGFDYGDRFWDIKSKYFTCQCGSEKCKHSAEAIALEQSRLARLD
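Compounds were preincubated with 20 nM G9a for 15 min, after which biotinylated H3K9 peptide (500 nM) and SAM (20 uM) started a 2 h room-temperature reaction. Monomethylated product was quantified by antibody-based AlphaScreen chemiluminescence.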
JMJD2A Tudor: qHTS Assay for Inhibitors of JMJD2A-Tudor Domain; Lysine-specific demethylase 4A (Homo sapiens), O75164; AlphaScreen JMJD2A-Tudor / H3K4me3 peptide binding; Potency, µM (doses to about 114 µM), inactives show at the highest dose activity change, negative = inhibition, most hits filed as inhibitors; 390,000 compounds, 4.4% hits; note: % is set by controls: 0 for no effect and ±100 for the full control effect; nearly all actives have a fitted effect of over 50% in size
Active calls of the source: *; ? = inconclusive; . = no result given; [ ] = another dose, or the depositor's remark. Calls come from the whole dose curve; as a rule, active = well fitted curve in the direction sought with a large enough effect; inconclusive = small, poorly fitted or top-dose-only effect, or another doubt; inactive = no such curve, though single readings can be large; an effect the other way counts as inactive or inconclusive. Potency is the fitted concentration of half-maximal effect.

SMILES | Sfp PPTase inh | L3MBTL1 block | HP1b binding inh | BAZ2B block | G9a inh | JMJD2A Tudor
Cc1ccccc1C(=O)NNC(=S)NC(=O)c1ccccc1 | -35% | 10% | -7% | 11% | 4µM* | -27%
Nc1ncnc2c1ncn2[C@@H]1O[C@H](COP(=O)(O)OP(=O)(O)CP(=O)(O)O)[C@@H](O)[C@H]1O | 1% | . | . | . | -5%[59 µM] | .
CN(C)CCNC(=O)c1cccc2ccc(-c3ccc(-c4ccccc4)cc3)nc12 | . | . | -13% | . | . | 56µM*
Cc1ccc(C)c(N2CCN(Cc3csc(C)c3)CC2)c1 | . | . | 62% | ? | ? | -30%
O=C(NCC(c1cccnc1)N1CCN(c2ccccc2F)CC1)c1ccc(F)cc1 (stereo not drawn) | . | . | 2% | -13% | -4%[59 µM] | -12%
CC(C)CC(=O)N1CCN(S(=O)(=O)c2ccccc2)CC1 | -1% | . | 27% | 1% | -19%[59 µM] | 4%
O=c1c(O)cc(C2Oc3cc(O)cc(O)c3CC2O)cc2c(C3Oc4cc(O)cc(O)c4CC3O)cc(O)c(O)c12 (stereo not drawn) | 7.1µM* | . | . | . | . | .
CCN(CC)c1ccc(C(=O)O)cc1 | 0% | 0% | 18% | -3% | -17%[59 µM] | -12%
COc1cccc(CNC(=O)Cn2ncc3c4ccccc4n(Cc4ccccc4)c3c2=O)c1 | . | . | 31% | 2% | -4%[59 µM] | 3%
Oc1ccc([C@@H]2CNCCc3c2cc(O)c(O)c3Cl)cc1 | 56µM* | . | . | . | . | .
COc1cc(NC(=O)C2=COCCO2)c(OC)cc1Cl | . | -18% | 9% | 5% | -15% | -2%
Cc1cc(=O)n(Cc2c(F)cccc2Cl)c2c1c(C)nn2C | . | . | 83% | 49% | 22%[59 µM] | 23%
COc1ccc(CNC(=O)C(=O)Nc2c3c(nn2-c2ccccc2)CSC3)cc1 | . | . | 40% | 10% | 42%[59 µM] | -21%
O=C(Cc1cccs1)NC1CC(=O)N(c2ccc(F)cc2)C1 (stereo not drawn) | . | . | 17% | -2% | -3%[59 µM] | -6%
CCOC(=O)c1c(C)oc2c1cc(NS(=O)(=O)c1ccc(C(=O)O)cc1)c1ccccc12 | 56µM* | . | -22% | -29% | 35µM* | -21%
Cc1nc2cnc(N3CCOCC3)nc2n(CCc2ccccc2)c1=O | 20% | . | . | . | 5%[0.501 µM] | .
FC(F)(F)c1ccc(Cl)c(N/N=C/c2ccc(N3CCOCC3)s2)c1 | -6% | -17% | -12% | -31% | 4µM* | ?
COc1ccc(C2=NOC3(CC(=O)N(c4ccc(F)cc4)C3=O)C2)cc1 (stereo not drawn) | 1% | -11% | 29% | -19% | 50µM* | -14%
CCCCc1oc2ccccc2c1C(=O)c1cc(I)c(N(CC)CCOCC)c(I)c1 | . | . | -6% | . | . | 56µM*
COc1cccc(-c2nnc(-c3ccco3)o2)c1 | 6% | -2% | -2% | 5% | -8% | 50µM*
Brc1ccc(-c2cc3c(N4CCN(c5ccccc5)CC4)nccn3n2)cc1 | . | . | 36% | -1% | 3%[59 µM] | 7%
O=C(O)/C=C/C(=O)NCc1ccccn1 | -17% | . | 37% | ? | 45µM* | 6%
Cc1nc(-n2nc(C)c(Cc3ccccc3Cl)c2C)sc1C(=O)Nc1ccccc1F | . | . | 45% | 2% | -13%[59 µM] | 4%
Cn1c(SCC(=O)Nc2ccc3nc(SCC(=O)N4CCCC4)sc3c2)nnc1-c1ccc(N)cc1 | -28% | . | 24% | ? | 10µM* | -23%
COc1ccc(C(=O)NC(=S)NCCO)cc1Br | ? | 2% | 6% | -3% | 45µM* | -27%
SMILES | Sfp PPTase inh | L3MBTL1 block | HP1b binding inh | BAZ2B block | G9a inh | JMJD2A Tudor
CC(Sc1ccc2ccccc2n1)C(=O)O (stereo not drawn) | 21% | 6% | 25% | 2% | 50µM* | -11%
CC[C@H](C)[C@@H]1NC(=O)c2cc([N+](=O)[O-])cc(I)c2SC[C@@H](C(N)=O)NC(=O)[C@H](CCCCN)NC1=O | ? | 7% | 1% | 71µM* | 8.9µM* | ?
O=C(O)C(NS(=O)(=O)c1ccc(F)cc1)c1ccccc1 (stereo not drawn) | 14% | -2% | 21% | -3% | -35% | -2%
O=C(CCS(=O)(=O)c1nc(-c2cccs2)cc(C(F)(F)F)n1)Nc1cc(Br)ccc1O | . | . | 37% | -2% | ? | -9%
COc1cc2c(cc1OC)C1(Nc3c-2c(C)nn3-c2ccccc2)C(=O)Nc2ccccc21 (stereo not drawn) | -16% | . | -26% | -12% | 71µM* | ?
CCCCNc1nc(C)nc2c1nc(-c1ccccc1)n2CC1CCCN1CC (stereo not drawn) | 16% | . | . | . | . | .
Cc1cc(NC(=O)CN2CCN(c3ccccc3O)CC2)no1 | -3% | -8% | 8% | -1% | ? | 79µM*
CCN1CCN(Cc2ccc(NC(=O)c3cc(NC(=O)C(=O)c4c[nH]c5ccccc45)cc(OC)c3)cc2C(F)(F)F)CC1 | 50µM* | . | ? | 40µM* | 1%[12.7 µM] | 35µM*
CCCCCCCCCCOC(=O)Cn1c(COc2ccccc2C)[n+](C)c2ccccc21 | 45µM* | 14% | 20% | 2% | -20% | -32%
Cc1cc(C)n(-c2nnc(C)n2NS(=O)(=O)c2ccc(F)cc2)n1 | -27% | -7% | -3% | ? | 13%[2.33 µM] | ?
CCOc1cc(C2c3c(oc4ccccc4c3=O)C(=O)N2Cc2ccc3c(c2)OCO3)ccc1O (stereo not drawn) | . | . | 27% | 3% | 4%[59 µM] | -9%
CC(=O)NC(C)(CC(=O)c1ccccc1)c1ccccc1 (stereo not drawn) | . | . | 70% | . | . | -4%
CCN(CC)c1ccc(NC(=O)C2COc3ccc(OC)cc3C2)c(C)c1 (stereo not drawn) | . | . | 30%[57 µM] | 1% | 7.9µM* | -31%
Cc1cccc(CS(=O)(=O)c2ncc(Cl)c(C(=O)Nc3nnc(C(C)C)s3)n2)c1 | -29% | . | 31%[57 µM] | ? | ? | ?
COc1ccc(OCC(=O)NC(=O)c2ccccc2OC)c([N+](=O)[O-])c1 | . | -3% | -2% | -37% | 50µM* | -25%
CCc1cccc(NC(=O)CN(c2ccc(C)cc2)S(=O)(=O)c2cccs2)c1 | . | . | 51% | . | -2%[59 µM] | 4%
Cc1cccc(N2CCN(C(=O)C3CCN(c4ncnc5c4nc4n5CCCCC4)CC3)CC2)c1C | -1% | . | 13% | ? | -13% | ?
O=C1C=CC2(O[C@H](c3ccccc3)[C@@H](c3ccccc3)O2)[C@H](Sc2ccccc2O)C1 | . | . | ? | . | . | 79µM*

Screens deposited in PubChem by National Center for Advancing Translational Sciences (NCATS).
